In all, about 2,500 compounds went through this assay and about 1,100 (44%) were called active. So high a share suggests a set chosen from earlier hits. Some of the results follow. A number with no mark means an inactive call.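 The calls were made as follows: active = inhibition above 50% at 4 µM in the single-point screen; inactive = inhibition of 50% or less.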

These results are taken from PubChem BioAssay AID1852 (Sanford-Burnham Center for Chemical Genomics, 2009).

A short description of the experiment: blockers of TNF-a NF-kB luciferase induction – cell-based, HEK293T NF-kB-Luc, luminescence, selectivity assay for NOD1/NOD2 signaling inhibitor project, primary screen (AID 1852). Particulars: TNF-a induced, 14 h, at 4 µM, hits give high values.
With `C/C(=N\NC(=O)c1n[nH]c2c1CCC2)c1cccs1`, the inhibition was 46.3%.

Turning to `O=C(CSc1nnnn1C1CC2CCC1C2)Nc1ccnc2ccccc12` (configuration not stated), the inhibition was 54.8% (active).

Take `O=C(NCc1ccccc1)c1sc(=S)n2c1[nH]c(=O)c1ccccc12`: the inhibition was 73.6% (active).

For `O=C(CCCc1nc(-c2ccc(Cl)cc2)no1)NC1CCCCC1`, the inhibition is 28.3%.

On to `CSc1ncc(C(=O)Nc2cccc(S(N)(=O)=O)c2)n1-c1ccccc1`, for which the inhibition is 8.6%.

`C=CCSc1nc2ccccc2n1C(=O)/C=C/c1ccc(OC)c(OC)c1`: the inhibition is 89.7% (active).

On to `O=C(c1ccccc1)c1nn(-c2ccc(Cl)cc2)c(=O)cc1C(F)(F)F`, for which the inhibition was 54.8% (active).

Regarding `Cc1cccc(-c2nc(CSc3nc4c(c(=O)[nH]3)CCC4)c(C)o2)c1`, the inhibition was 37%.

`CSc1nnc(NC(=O)c2nc(S(=O)(=O)Cc3ccc(C)cc3)ncc2Cl)s1`: the inhibition was 98.9% (active).

As to `O=C1C=C(N2CCOCC2)c2ccccc2C1=O`, the inhibition was 23.7%.

As to `Cc1ccc(NS(=O)(=O)c2ccc(C(=O)N3CCN(c4ncccn4)CC3)cc2)cc1`, the inhibition was 61.5% (active).

For `CC1CCCC(NC(=O)NC(=O)CCl)C1C` (configuration not stated), the inhibition is 69.1% (active).

Regarding `CC(C)(C)C(=O)/C(=C/c1ccc(Cl)cc1)n1cncn1`, the inhibition is 73.3% (active).

With `O=C(OCn1ncc(Br)c(Br)c1=O)c1c(F)cccc1F`, the inhibition is 82.5% (active).

For the compound `COc1ccc2nc(N3CCCCC3)c(/C=C3\SC(=S)NC3=O)cc2c1`, the inhibition was 43.6%.

Consider `O=C(CN1CCN(Cc2ccccc2)CC1)N1N=CCC1c1ccccc1` (configuration not stated), for which the inhibition was 21.7%.

Consider `Fc1ccc(NC(=S)N2CCCN(c3ccc(C(F)(F)F)cn3)CC2)c(F)c1`, for which the inhibition was 55.6% (active).

Consider `CC[C@@]1(O)C(=O)OCc2c1cc1n(c2=O)Cc2cc3c(N)cccc3nc2-1`, for which the inhibition is 88.3% (active).

Turning to `CC(=O)c1ccc(N2CCN(c3ccnc4cc(Cl)ccc34)CC2)cc1`, the inhibition is 45.2%.

For `Cc1cc(C(=O)COC(=O)c2ccccc2Br)c(C)n1CC1CCCO1` (configuration not stated), the inhibition was -5.9%.

For the compound `CCCCCCCCn1ccc(=N)cc1`, the inhibition was 62.3% (active).

For the compound `O=C1/C(=C/c2cccc([N+](=O)[O-])c2)CCc2ccccc21`, the inhibition was -28.5%.

As for `O=C1/C(=C/c2cccnc2)CCC/C1=C\c1cccnc1`, the inhibition is 104% (active).

For `CC(=O)N1CCc2cc(S(=O)(=O)NCc3ccc(C)cc3)ccc21`, the inhibition is 26.3%.

For the compound `Cc1ccc(Oc2c(C(N)=O)cc([N+](=O)[O-])cc2[N+](=O)[O-])cc1`, the inhibition is -11.8%.

Turning to `CCOc1cc(/C=C2\C(=N)N3N=C(S(C)(=O)=O)SC3=NC2=O)ccc1OCCOc1cccc(OC)c1`, the inhibition was -31.3%.

Take `O=C(CN1C(=O)c2ccccc2S1(=O)=O)c1ccc2c(c1)OCCCO2`: the inhibition was 95.7% (active).

Take `C=C(C)C(=O)O[C@H]1C/C(C)=C\C(=O)/C=C(\C)[C@H](O)[C@@H]2OC(=O)C(=C)[C@@H]21`: the inhibition was 102% (active).

For `Cn1cccc1Cc1nnc(SCC(=O)Nc2cccc(F)c2)n1-c1ccc(F)cc1`, the inhibition was -4.7%.

As for `Cn1nccc1C(=O)NC1CCCc2c1cnn2-c1ccccc1F` (configuration not stated), the inhibition is 51.8% (active).

For `Cc1[nH]n(-c2ncc(-c3ccccc3)s2)c(=O)c1C(c1ccc(Cl)cc1)C(C#N)C#N` (configuration not stated), the inhibition is 28.2%.

In the case of `COc1ccc(CNS(=O)(=O)c2ccc3c(c2)CC(C)N3C(=O)C2CC2)cc1` (configuration not stated), the inhibition was 30%.

Regarding `Cn1nccc1C(=O)NC1CCCc2c1cnn2-c1ccc(F)cc1F` (configuration not stated), the inhibition was 39.9%.

For the compound `O=C(Nc1ccc(Cl)c(Cl)c1)OCc1cnc(Cl)s1`, the inhibition is -13.5%.

Regarding `COc1ccc2[nH]c3c(c2c1)CCN1C(=O)N([C@@H](C)C(=O)NC2CC2)C(=O)[C@]31C`, the inhibition is 24.6%.

`CCCc1nc(SCC(=O)N2CCC(Cc3ccccc3)CC2)c2c(=O)n(C)c(=O)n(C)c2n1`: the inhibition was -11.3%.

Consider `C=CCn1c(O)c(N=NC(=S)Nc2cccc(C)c2)c2ccccc21`, for which the inhibition was 8.8%.

As to `COc1ccc2cc3c(N)nn(C(=O)c4ccccc4Cl)c3nc2c1`, the inhibition was 94.3% (active).

As for `Cc1nc2c(-c3ccc(Cl)cc3)cnn2c(N)c1-c1ccc(F)cc1`, the inhibition was -246%.

Regarding `CC1CCc2nc(NC(=O)CSc3nc4ccccc4o3)sc2C1` (configuration not stated), the inhibition is 12%.

Turning to `COc1ccc(CC2(CO)CCN(CC3=Cc4cc(Cl)ccc4OC3)CC2)cc1`, the inhibition is 44%.

As for `Clc1ccc(-c2csc3ncnc(NCCN4CCOCC4)c23)cc1`, the inhibition was 60.1% (active).

`O=C(COc1ccc(Cl)cc1)Nc1nc(-c2ccncc2)cs1`: the inhibition is 20.3%.

As to `Brc1ccc2ncnc(NCc3cccnc3)c2c1`, the inhibition was 65.2% (active).

Turning to `COc1ccc(N(C(=O)CCl)C(C(=O)NCCc2ccccc2)c2cccs2)cc1` (configuration not stated), the inhibition is 60.3% (active).

In the case of `O=S1(=O)C=C(Sc2nc3cc(Cl)ccc3o2)c2ccccc21`, the inhibition was 91.1% (active).

Take `Cc1cc(C)c(C(=O)/C=C/c2ccc(C(C)C)cc2)c(=O)[nH]1`: the inhibition was 72.7% (active).

`O=C(N/N=C/c1ccccn1)c1cc([N+](=O)[O-])cc([N+](=O)[O-])c1`: the inhibition was 96.4% (active).

Take `O=C(NC(Nc1nc2ccc([N+](=O)[O-])cc2s1)(C(F)(F)F)C(F)(F)F)c1ccccc1Cl`: the inhibition was 85% (active).

In the case of `CCN(c1ccc(OC)cc1)c1ncnc2nc[nH]c12`, the inhibition is 86.3% (active).

Turning to `COc1ccccc1NC(=O)c1cc2cc(Br)ccc2cc1O`, the inhibition is 82.6% (active).

Regarding `CC(=O)NC(c1ccc2ccccc2c1)c1ccc2cccnc2c1O` (configuration not stated), the inhibition was 75.2% (active).

Turning to `CC1Sc2ccc(S(=O)(=O)N3CCC(C(=O)Nc4ccc(Cl)cc4)CC3)cc2NC1=O` (configuration not stated), the inhibition was 44%.

As for `C(=N\Nc1nc(-c2ccccn2)nc2ccccc12)/c1ccccc1`, the inhibition is 78.9% (active).

Consider `COc1ccccc1N1CCN(C(=S)Nc2ccc3nc(N4CCOCC4)cc(C)c3c2)CC1`, for which the inhibition is 38.6%.

Turning to `Cc1nnc(SCC(=O)N2CCC(c3noc4ccc(F)cc34)CC2)s1`, the inhibition is 84.5% (active).

For `CCOC(=O)c1ccc2nc(Nc3nc4ccc(F)cc4s3)sc2c1`, the inhibition was -87.4%.

Take `Cc1ccc(OCc2cc(C(=O)NC3CCCCC3)no2)cn1`: the inhibition was 46%.

As to `O=C(O)CCSc1nnc(-c2ccc3c(c2)OCO3)o1`, the inhibition is 64.7% (active).

`O=C(Nc1ccccc1C(=O)O)c1cc(S(=O)(=O)N2CCCCC2)c(Cl)cc1Cl`: the inhibition is 61% (active).

In the case of `Cc1nn(C(C)(C)C)c(C)c1/C=N/OC(=O)Nc1ccc(Cl)cc1`, the inhibition was 71.3% (active).

For the compound `O=C(Nc1ccccc1Cl)/C(Cl)=C(\Cl)S(=O)c1ccccc1` (configuration not stated), the inhibition is 107% (active).

As to `CCN(CC)c1ccc(S(=O)(=O)N2CCOCC2)cc1NC(=O)CN1CCc2ccccc2C1`, the inhibition is 21.6%.

For the compound `COc1ccc(CCNc2ncnc3cc(OC)c(OC)cc23)cc1OC`, the inhibition was 54.8% (active).

On to `Cc1c(OCC(=O)N2CCN(c3ccccc3)CC2)ccc2c3c(c(=O)oc12)CCCC3`, for which the inhibition is 14.2%.

As to `CN(C(=O)/C=C/c1ccc([N+](=O)[O-])s1)c1ccccc1`, the inhibition was 37.1%.

`CSCc1nnc(NC(=O)c2ccc(S(=O)(=O)N(CC(C)C)CC(C)C)cc2)o1`: the inhibition is 80.1% (active).

On to `Cc1[nH]c(=O)c(C(=O)/C=C/c2ccccc2F)c2c1CCCC2`, for which the inhibition is 97.7% (active).

For `COc1ccc(Nc2oc(COc3ccccc3OC)nc2C#N)cc1`, the inhibition was 77.8% (active).

For the compound `COc1cccc(N2CCN(c3ncnc4c3cnn4-c3ccc(C)cc3C)CC2)c1`, the inhibition was 102% (active).

As to `O=C1NC(=O)/C(=C/c2ccccc2Oc2ccc(Cl)cc2)S1`, the inhibition is -26.6%.

As for `O=C(Cc1ccc(Br)cc1)Nc1ncc([N+](=O)[O-])s1`, the inhibition is 23.8%.

As for `CCC(C)c1ccc(C(C)NC(=S)NC2CCCCC2)cc1` (configuration not stated), the inhibition is 21.1%.

With `Cc1ccc(Nc2nc3nonc3[nH]c2=O)cc1Cl`, the inhibition was -23%.

In the case of `Cc1cccc(-n2ncc3c2CCCC3NC(=O)C2(C(N)=O)CC2)c1C` (configuration not stated), the inhibition was 29.3%.

In the case of `Cc1ccc(C(C)C)c(OCc2ccc(C(=O)N/N=C/c3cccc(O)c3O)cc2)c1`, the inhibition was 17.2%.

Take `O=C(CNC(=O)c1cccc(Br)c1)N/N=C/c1cc(Br)cc(Br)c1O`: the inhibition was 11.3%.

Take `Cc1cc(Nc2nc3ccccc3nc2Cl)n(-c2ccc([N+](=O)[O-])cc2)n1`: the inhibition was 28.5%.

Regarding `Cc1nc([N+](=O)[O-])c(Sc2nc3ccc([N+](=O)[O-])cc3[nH]2)n1Cc1ccccc1`, the inhibition was 38%.

Take `COc1ccccc1Nc1nc(NCC2CCCO2)c2ccccc2n1` (configuration not stated): the inhibition is 39.1%.

In the case of `CCOC(=O)CC1CCCCN1C(=O)c1cc(COc2cccc3cnccc23)on1` (configuration not stated), the inhibition is 60.8% (active).

As to `COc1ccc(NC(=O)C2CCN(c3ncnc4c3nc3n4CCCCC3)CC2)cc1Cl`, the inhibition is 43.2%.

Regarding `COc1cccc(/C=N/NC(=O)CNC(=O)C(c2ccccc2)c2ccccc2)c1O`, the inhibition is 92.3% (active).

With `CC(C)c1ccc(/C=C(\c2nc3ccccc3[nH]2)S(=O)(=O)c2ccccc2)cc1`, the inhibition is 107% (active).

As to `COc1cccc(NC(=O)CN(C)CC(=O)Nc2ccc(C)c([N+](=O)[O-])c2)c1`, the inhibition is 42.8%.

On to `CCN(CC)S(=O)(=O)c1cccc(NC(=O)Nc2cccc(C(F)(F)F)c2)c1`, for which the inhibition is 69% (active).

As for `Cc1[nH]n(-c2nc(-c3ccc(Cl)cc3)cs2)c(=O)c1N=Nc1ccc(O)cc1`, the inhibition was 48.4%.

`Cc1ccc(S(=O)(=O)c2ncccc2[N+](=O)[O-])cc1`: the inhibition is 52.6% (active).

With `CCN(CC)S(=O)(=O)c1ccc(NC(=O)Nc2cccc(C(F)(F)F)c2)cc1`, the inhibition is 10.5%.

Turning to `COc1ccc(-c2nnc(NC(=O)c3ccc(F)cc3)o2)cc1`, the inhibition was 102% (active).

As to `O=C(Nc1ccc(N2CCN(Cc3ccccc3F)CC2)cc1)c1ccc([N+](=O)[O-])o1`, the inhibition was 20%.

For the compound `COc1cc(NC(=O)COc2cc(O)c3c(c2)OC(C)(C)CC3=O)cc(OC)c1OC`, the inhibition is 64.6% (active).
